A selection: hits, their analogues and other compounds. The true share with any hit is near 3.3%.
ERb coact inh: inhibitors of ERβ-SRC1 coactivator interaction, primary screen, biochemical, TR-FRET, ERβ LBD, SRC-1 peptide; TR-FRET ER-beta LBD / SRC1-Cy5 peptide binding; receptor agonist-loaded with 1 µM estradiol; hit rate 1.3% among 86,000; AID 633, 2007; inhibition, % at 25.6 µM;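 active means compounds whose percent inhibition of the receptor-coactivator binding signal exceeds about 50% in the single-dose screen, limit read from the data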;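 further: 0% = receptor plus peptide wells without compound and 100% = peptide-only wells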
Smad3 inh: Smad3/FoxH1 peptide binding inhibitors, primary screen, biochemical, TR-FRET; hit rate 0.29% among 88,000; TR-FRET Smad3/Dy647-FoxH1 peptide binding, europium anti-His; inhibition, % at 25 µM; Mothers against decapentaplegic homolog 3 (Homo sapiens), P84022;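 active means compounds that reduce the energy-transfer binding signal between the protein and its labelled peptide by more than half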;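 further: 0% = Smad3 plus labelled peptide maximal FRET and 100% = peptide-only background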
Candida biofilm: clotrimazole potentiators killing Candida biofilms, primary screen, with clotrimazole, Alamar Blue | C. albicans biofilm + clotrimazole | inhibition, % at 6 µM | hit rate 0.14% among 85,000;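 active means inhibition above 20%; inactive means inhibition below 20%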;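 further: preformed 24 hr biofilms exposed to compound for 48 hr; 0% = biofilm without compound and 100% = blank killed by clotrimazole plus chlorhexidine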
ERa coact inh: ERα–SRC-1 coactivator interaction inhibitors, primary screen, biochemical, TR-FRET, ERα LBD, estradiol-bound | Estrogen receptor (Homo sapiens), P03372 | TR-FRET ER-alpha LBD / SRC-1 peptide | inhibition, % at 25.6 µM | hit rate 1.7% among 86,000; in the data active means inhibition above about 50%;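 further: 0% = receptor plus peptide control and 100% = peptide only without receptor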
Target sequence (P03372 whole entry, looked up, the tested form may be a part): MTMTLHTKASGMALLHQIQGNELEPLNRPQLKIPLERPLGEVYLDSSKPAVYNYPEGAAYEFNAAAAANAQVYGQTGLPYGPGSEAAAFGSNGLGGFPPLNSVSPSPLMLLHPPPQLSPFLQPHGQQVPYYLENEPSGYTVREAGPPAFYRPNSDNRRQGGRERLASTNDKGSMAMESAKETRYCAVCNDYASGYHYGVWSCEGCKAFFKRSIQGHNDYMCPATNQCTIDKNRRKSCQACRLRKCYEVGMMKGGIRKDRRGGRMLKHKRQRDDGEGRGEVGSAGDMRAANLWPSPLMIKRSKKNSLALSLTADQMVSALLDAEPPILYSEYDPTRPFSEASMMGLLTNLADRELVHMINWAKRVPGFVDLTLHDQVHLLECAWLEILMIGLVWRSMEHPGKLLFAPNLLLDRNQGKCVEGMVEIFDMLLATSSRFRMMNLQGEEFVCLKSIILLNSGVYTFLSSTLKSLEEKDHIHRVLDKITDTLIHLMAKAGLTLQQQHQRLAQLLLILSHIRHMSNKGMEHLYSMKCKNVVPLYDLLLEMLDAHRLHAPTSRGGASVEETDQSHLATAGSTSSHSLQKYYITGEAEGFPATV
ERa coact pot: enhancers of ERα–SRC-1 coactivator binding, primary screen, biochemical, TR-FRET, ERα LBD, low estradiol; Estrogen receptor (Homo sapiens), P03372; TR-FRET ERalpha-LBD/SRC-Cy5 coactivator binding, 2 h; 100 = basal binding, no effect; coactivator binding (% of control), % at 25.6 µM; hit rate 1.3% among 86,000; in the data active means activity above about 200%;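 further: binding measured in presence of low estradiol as agonist stimulus; 0% = peptide alone without receptor and 100% = receptor with peptide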
FAK inh: FAK kinase inhibitors, primary screen, biochemical | AID 727, 2007 | biochemical FAK kinase activity assay | hit rate 0.84% among 97,000 | inhibition, %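 (tested at 7 µM)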; in the data active means inhibition above about 19%;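 further: 0% = DMSO and 100% = reference compound high control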
* = called active by the depositor; / = no result shown; + = active, no number; [ ] = another dose, or the depositor's remark.

SMILES | ERb coact inh | Smad3 inh | Candida biofilm | ERa coact inh | ERa coact pot | FAK inh
COc1ccc(-c2ccc(-c3nnc(-c4ccncc4)o3)cc2)cc1 | 31 | 7 | 0 | 56*[fluorescence artefact?] | 184 | /
COc1cc(/C=C2/C(=N)N3C=CSC3=NC2=O)ccc1OCCCOc1ccccc1C | 72*[fluorescence artefact?] | 1 | 1 | 71* | 68 | 2
COC(=O)c1cc(=O)[nH]c(=O)[nH]1 | / | 7 | / | / | / | /
Cc1nc2ccccc2c(=O)n1/N=C/c1c(O)ccc2oc3c(c12)CCCC3 | 25 | 2 | 8 | 80* | 95 | 2
Cc1ccc2nc(NC(=O)CSc3ncnc4c3oc3ccccc34)sc2c1 | 20 | 2 | 1 | 28 | 89 | -12
COc1ccc(-c2nc3cc(NC(=O)Cc4ccc(OC)c(OC)c4)ccc3o2)cc1 | 16 | 8 | 10 | 27 | 273*[fluorescence artefact?] | 10
Cc1nn(Cc2ccccc2Cl)c(C)c1C(=O)NCc1ccco1 | 79* | 4 | -5 | 3 | 106 | 2
O=C(CCSc1ccccc1)Nc1nc2c(s1)COc1ccccc1-2 | 4 | -7 | 6 | -2 | 126 | 2
O=C(Nc1ccc(O)cc1C(=O)O)c1ccc2c(c1)C(=O)N(Cc1ccco1)C2=O | 54* | 8 | 4 | 49 | 34 | -2
O=C(CSc1n[nH]c(-c2ccccc2)n1)c1ccc(O)c(O)c1 | 77*[fluorescence artefact?] | -4 | 2 | 67*[fluorescence artefact?] | 49 | /
O=C(O)CCN1C(=S)CSC1=S | / | 7 | / | / | / | /
Cc1cc(C)cc(OCc2nc3ncc(Br)cc3[nH]2)c1 | 42 | 2 | 1 | 57* | 333*[fluorescence artefact?] | -44
CCOc1ccccc1C1C(C#N)=C(SCC(=O)OC)NC(=O)C1C(=O)OC (centres undefined) | 85*[fluorescence artefact?] | -7 | / | -5 | 107 | -1
O=C(Cc1cccc2ccccc12)N/N=C/c1ccc(OC(=O)/C=C/c2ccco2)cc1 | 48 | 7 | 7 | 65*[fluorescence artefact?] | 88 | 2
CN(C)C(CNC(=O)c1cccc(S(=O)(=O)N2CC3(C)CC2CC(C)(C)C3)c1)c1ccco1 (centres undefined) | 7 | 13 | -4 | 0 | 83 | /
Cc1snc2sc(C(=O)c3ccc(Br)cc3)c(N)c12 | 52* | 9 | 3 | 71* | 140 | 12
O=C(CSc1ncccc1-c1nc2ccccc2[nH]1)N1CCN(c2ccccc2F)CC1 | 4 | 0 | 4 | -9 | 223* | 0
COc1ccc(C2C(=O)N(CCc3ccccc3)CC(=O)N2C2CCCC2)cc1 (centres undefined) | -13 | -4 | 0 | -23 | 113 | -1
COc1ccc(C(=O)CSc2nnc(C3CCCCC3)n2N)c(OC)c1 | 18 | 2 | 2 | 68* | 64 | /
COc1cccc(CSc2nc3sc(C)c(C)c3c(=O)n2Cc2ccco2)c1 | -9 | -3 | 5 | -10 | 104 | -2
CCCC1=C(C(=O)OCC)C(c2cc(Cl)cc(OC)c2OCC(=O)OCC)NC(=O)N1 (centres undefined) | -6 | 6 | 5 | 25 | 106 | 2
CCSc1nnc(-c2ccc(OC)cc2)o1 | / | / | / | / | / | -2
O=C(COc1ccc2ccccc2c1)NC1CC1 | 2 | 0 | 2 | 2 | 94 | -1
O=C(NCCc1ccccc1)c1ccc(=O)oc1 | 1 | -5 | 9 | -18 | 120 | -3
CCCCOC(=O)c1cc(-c2ccc(/C=N/n3cnnc3)o2)ccc1Cl | 42 | -2 | 6 | 56* | 132 | 12
SMILES | ERb coact inh | Smad3 inh | Candida biofilm | ERa coact inh | ERa coact pot | FAK inh
CC(=O)N(C(C)=O)c1c(C#N)c(C)n(-c2ccccc2)c1C(=O)c1ccccc1 | -5 | -5 | 7 | 68* | 94 | 2
O=C(O)Cc1ccc(NC(=O)C2CC=CCC2C(=O)O)cc1 (centres undefined) | -21 | 15 | 5 | -18 | 234* | -1
O=C(C[N+]12CN3CN(CN(C3)C1)C2)c1ccc(-c2ccccc2)cc1 | / | 77* | / | / | / | /
CCCCNS(=O)(=O)c1ccc2nc(SCC(=O)c3ccc(C#N)cc3)[nH]c2c1 | 7 | 2 | -2 | 7 | 279* | /
COc1ccc2nc3oc(C(=O)N4CCC(C(N)=O)CC4)cc3cc2c1 | 4 | 10 | 2 | -1 | 119 | -2
O=C(O)Cn1cnc2scc(-c3cccs3)c2c1=O | 58* | -3 | 9 | 38 | 64 | -6
CCc1cc(=O)oc2cc(OC(C)C(=O)O)c(Cl)cc12 (centres undefined) | -3 | -4 | 0 | -3 | 123 | /
Cc1cc(C)c(C)c(S(=O)(=O)N2CCN(CC(=O)NC(=O)NCc3ccccc3)CC2)c1C | 20 | 0 | 4 | -5 | 153 | 4
CCc1ccc2c(COC(=O)c3n[nH]c4ccccc34)cc(=O)oc2c1 | 18 | 11 | / | 32 | 161 | 3
COC(=O)C1C(=O)C2=C(CC1C)NC(C)=C(C(=O)OC1CCCCC1)C2c1ccc(N(C)C)cc1 (centres undefined) | 12 | 5 | 6 | 21 | 223* | 7
c1ccc2c(c1)CCN2CCN1CCc2ccccc21 | -1 | 5 | 1 | -4 | 140 | /
CCN(CC)CCCN1C(=O)c2oc3ccccc3c(=O)c2C1c1cc(OC)ccc1OC (centres undefined) | -6 | 11 | 8 | 0 | 122 | -4
Cc1cccc2cc(C#N)c(SCC(=O)N3CCC(C)CC3)nc12 | 24 | 15 | 6 | 14 | 217*[fluorescence artefact?] | 5
O=C(O)c1ccc(S(=O)(=O)N=Nc2c(O)[nH]c3ccccc23)cc1 | / | 40 | / | / | / | /
Cc1cc(C)nc(NC2=NCC(=O)N2c2cc(Cl)cc(Cl)c2)n1 | -2 | 21 | 10 | -36 | 474*[fluorescence artefact?] | 1
Nc1[nH]n(-c2ccccc2)c(=O)c1N=Nc1ccccc1[N+](=O)[O-] | 52* | 3 | 3 | 88*[fluorescence artefact?] | 9 | 1
CC1(C)S[C@H]2[C@H](NC(=O)Cc3ccccc3)C(=O)N2[C@@H]1C(=O)O | / | -1 | / | / | / | /
CC(C)C(=O)Nc1ccc(N2CCCC2)cc1 | 40 | 5 | 2 | 25 | 60 | 5
O=C(Nc1nc2ccccc2s1)c1cc2c(s1)-c1ccccc1OC2 | 46 | -26 | 11 | 71* | 177 | 11
Cc1cc(=O)oc2cc(OCC3CC(c4ccc(Cl)cc4)=NO3)ccc12 (centres undefined) | -7 | -7 | -2 | -6 | 94 | 3
Cn1c(CC(=O)Nc2ccc(Cl)c(Cl)c2)nnc1SCC(=O)N1CCN(c2ccccc2)CC1 | 39 | -3 | 7 | 72*[fluorescence artefact?] | 70 | 0
N#Cc1c(Cl)c(Cl)c2nnc(-c3ccc(Br)cc3)n2c1Cl | / | / | / | / | / | -6
O=C(CCc1ccc(S(=O)(=O)N2CCOCC2)cc1)NCCCN1CCCC1=O | 58*[fluorescence artefact?] | -1 | 3 | 22 | 94 | 5
CCCCNC(=O)c1c(N)n(/N=C/c2ccccn2)c2nc3ccccc3nc12 | / | / | / | / | / | -1
COc1ccc(-c2nc3c(c(=O)[nH]c(=O)n3Cc3ccccc3)n2Cc2ccccc2)cc1 | / | / | / | / | / | 4
O=C(NCCCO)c1nc2ccccc2s1 | -9 | 2 | 4 | -3 | 101 | 3

Compound activity (PubChem BioAssay)
